Assay outcomes as filed in PubChem.
Hits are enriched below; roughly 2.2% of the tested compounds scored in any of these assays.
Beta cell apopt – beta cell apoptosis inhibition. INS-1E cytokine-induced death, ATP luminescence, 48 h; percent of positive-control rescue, neutral wells zero. protection from apoptosis, % (no concentration beside the values). hit rate 0.8% among 300,000;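 active = Every replicate reaches about 75%, or at least half do and their mean reaches it too, limit read from the data; inconclusive = At least half of replicates reach the limit but their mean does not; inactive = Under half of replicates reach the limit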;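 also: 0% = cytokine-treated negative control wells and 100% = positive control rescue; higher means more ATP so stronger rescue from cytokine killing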
PfHsp90 set2 – growth inhibition of yeast expressing Plasmodium Hsp90. S. cerevisiae expressing PfHsp90, BacTiter-Glo ATP, 48 h; yeast lacking PDR1 and PDR3 efflux regulators. inhibition, % at 9.4 µM. hit rate 0.32% among 310,000. AID 504621;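 active = every replicate shows inhibition above about 80%, whatever the replicate mean, limit read from the data; inconclusive = mean inhibition reaches the set limit but some replicate falls short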;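 also: 0% = DMSO neutral controls and 100% = 20 µM radicicol positive controls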
Calb FLC – affects C. albicans growth with fluconazole. C. albicans CaCi-2 (fluconazole-resistant clinical isolate) + fluconazole, Alamar Blue growth, 48 h. growth inhibition, % (no concentration beside the values). hit rate 0.57% among 300,000. AID 1979;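 active = growth inhibition above about 58% in most replicates, limit read from the data, passing the limit was not always enough; inconclusive = exactly half the replicates above a set limit; inactive = most replicates below a set limit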;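 also: all wells also contain fluconazole at 8 µg/ml as a sub-toxic cotreatment; 0% = median of DMSO wells and 100% = median of geldanamycin control wells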
Shn3 3UTR inh – Schnurri-3 reporter inhibition in Clone20 osteoblasts | Clone20 osteoblast Shn3 3'UTR firefly luciferase, 24 h | inhibition, % at 12.5 µM | hit rate 0.52% among 360,000;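 active = mean inhibition of at least 75% with every replicate also reaching 75%; inconclusive = mean inhibition at least 75% but some replicate below; inactive = mean inhibition below 75%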;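 also: 0% = median of neutral control wells and 100% = pilot-screen positive control compound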
CSC inhib – cancer stem cell inhibition. cancer stem cell-like cells viability, luminescence. hit rate 1.1% among 300,000. inhibition, % at 7.5 µM; in the data active = inhibition above about 75%; inconclusive = no clear call, values can overlap the other calls; tested in HMLE shEcad cells
* marks the source's active call; other numbers are inactive results; ? = inconclusive; . = no result shown.

SMILES | Beta cell apopt | PfHsp90 set2 | Calb FLC | Shn3 3UTR inh | CSC inhib
COc1ccc(S(=O)(=O)Nc2c(C)cccc2C)cc1-n1cnnn1 | -2.5 | -11.2 | -8.7 | 0.6 | -11.5
CC(C)(C)C(=O)Nc1cc(S(=O)(=O)N2CCCCC2)ccc1N1CCCCC1 | -4.4 | 26.2 | 2.5 | 83.5* | 27.3
CC(=O)c1ccc(NC(=O)COC(=O)CCc2ccc(S(=O)(=O)N3CCOCC3)cc2)cc1 | 0.1 | 9.7 | -2.0 | 2.4 | 5.9
Cc1ccc(S(=O)(=O)N2CCN(C(=O)CNC(=O)c3ccc(Br)o3)CC2)cc1 | -1.6 | . | 1.2 | 1.6 | -7.7
Cc1ccc(C(=O)N2CCN(c3ccccc3Cl)CC2)cc1[N+](=O)[O-] | -3.9 | 105.4* | ? | -1.3 | -5.0
Cc1ccccc1CNc1nnnn1C | -4.7 | . | 12.3 | -3.3 | -7.6
Cc1cc(NS(=O)(=O)c2ccc(NC(=O)c3ccc([N+](=O)[O-])cc3)cc2)nc(C)n1 | . | . | . | -6.0 | .
Cc1cc(C)c(S(=O)(=O)N2CCCCC2CCNC(=O)C(=O)NC2CC2)c(C)c1 (configuration not stated) | 13.8 | . | -2.1 | 62.5 | 15.5
O=C(Nc1csc([N+](=O)[O-])c1)Nc1ccccc1Cl | 42.1 | -0.4 | 7.0 | 11.9 | 10.3
CCN(CC)c1ccc(NC(=O)COC(=O)/C=C/c2nc3ccccc3s2)cc1 | -1.8 | 8.3 | -0.5 | -35.6 | -12.4
COc1ccc(CCN(C)Cc2nc(Cc3ccc(OC)c(OC)c3)no2)cc1OC | -4.4 | -3.3 | 1.6 | 13.0 | 12.3
O=C(Nc1ccccc1Cl)c1cc(C2CCCCN2C(=O)CCCc2ccccc2)on1 (configuration not stated) | . | . | . | 14.2 | .
CN1CCc2c(sc(NC(=O)c3ccc(S(=O)(=O)N4CCc5ccccc54)cc3)c2C(N)=O)C1 | 2.7 | . | 5.3 | . | 82.4*
O=C(O)c1ccc(Cl)c(S(=O)(=O)Nc2ccc3cn[nH]c3c2)c1 | -3.8 | . | 9.1 | 0.5 | -11.0
CC1C/C(=C/c2ccncc2)C(=O)/C(=C/c2ccncc2)C1 (configuration not stated) | 111.9* | 97.6* | 1.2 | 80.0 | 77.5*
CN(CC(=O)Nc1cccc(F)c1)CC(=O)Nc1cc(S(=O)(=O)N2CCOCC2)ccc1Cl | 8.1 | 1.5 | . | 10.9 | .
CN1CCN(/N=C/c2ccc(N(c3ccccc3)c3ccccc3)cc2)CC1 | 1.9 | -55.7 | 4.2 | 1.5 | 85.6*
c1cn2c(NC3CCCCC3)c(-c3ccc(SC4CCCCC4)cc3)nc2cn1 | 0.4 | -14.1 | 7.8 | -11.2 | 125.9*
CCCCCCN1C[C@H](n2cc(-c3ccc(F)cc3)nn2)[C@@H](O)C[C@@H]1c1ccc(Cl)cc1 | . | . | . | 95.4* | .
Cc1ccc(S(=O)(=O)N(C)C)cc1NC(=S)N1CCc2ccccc21 | -3.0 | 0.6 | -9.4 | -54.1 | 18.5
COc1ccc(C2/C=C\CN(C(=O)c3ccc(C)cc3)[C@H](Cc3ccccc3)C(=O)N2Cc2ccc(F)cc2)cc1 (some centres not stated) | 77.9* | 7.9 | 11.2 | 87.3* | 28.6
Cc1nn(C(C)C(=O)NCc2ccco2)c(C)c1[N+](=O)[O-] (configuration not stated) | -2.6 | -0.6 | -4.0 | 4.5 | -3.2
C#CC(=O)N(c1cc(OC)ccc1OC)C(C(=O)NC1CCCC1)c1cccs1 (configuration not stated) | 6.0 | 4.4 | -2.4 | 89.8* | 21.1
Nc1ccccc1N=Cc1ccc(-c2cccc(Cl)c2)o1 | 7.6 | -55.9 | 3.7 | -45.1 | 76.6*
O=C(Nc1ccc(Oc2cccc(C(F)(F)F)c2)nc1)c1cccs1 | -2.3 | 3.8 | -1.7 | 50.3 | 12.5
SMILES | Beta cell apopt | PfHsp90 set2 | Calb FLC | Shn3 3UTR inh | CSC inhib
Cc1ccc(-c2nc3ccc(Cl)cc3c(=O)n2O)cc1 | 4.3 | 14.6 | 106.3* | -11.9 | 2.8
COc1ccc(CC(=O)OCC(=O)NCc2ccc(C)cc2)cc1OC | -8.4 | -9.9 | . | -27.2 | -13.4
CC12CCC(C/C1=N\N=C1\NC(=O)/C(=C\c3cccc(Br)c3)S1)C2(C)C (configuration not stated) | 19.7 | 5.2 | 1.7 | -7.4 | 104.9*
Cc1ccc(/C=C/C(=O)NC2CCCCCCC2)o1 | 6.2 | -7.7 | -7.2 | 72.2 | 144.6*
Cc1sc2ncnc(NCC(C)(C)N3CCOCC3)c2c1C | 85.0* | 5.4 | ? | 80.8 | -6.6
O=c1cc(CNc2cc(C(F)(F)F)cc(C(F)(F)F)c2)nc2sccn12 | 6.6 | -25.2 | 0.9 | 19.7 | 80.7*
CCOC(=O)c1sc(NC(=O)c2c(C)nn(Cc3ccccc3)c2C)cc1C | 87.6* | 19.4 | . | 33.6 | .
Cc1[nH]c2ccccc2c(=O)c1CN1CCCCC1 | 2.4 | -1.9 | 2.6 | 3.1 | -17.8
CCCCNc1c(-c2ccc(SC3CCCCC3)c(OC)c2)nc2ccc(C)cn12 | 18.6 | -2.7 | . | 71.9 | 101.2*
COc1ccc(OC)c(C(c2nnnn2Cc2ccccc2)N2CCN(C3CCCCC3)CC2)c1 (configuration not stated) | -1.3 | 11.5 | -18.0 | 90.2* | -8.5
CN(C)C(CNC(=O)C1CCN(C(=O)/C=C/c2ccccc2)CC1)c1ccccc1 (configuration not stated) | -6.2 | -9.8 | 2.6 | -68.0 | -14.5
Cc1cc(-c2ccccc2)nc(N/N=C/c2ccc(O)cc2O)n1 | 39.2 | -5.3 | 63.0 | -6.8 | 96.0*
N#Cc1ccc(OCC(=O)OCC(=O)Nc2sccc2C(N)=O)cc1 | -6.6 | -6.6 | . | 1.1 | -6.8
CCN(CC)S(=O)(=O)c1ccc(C)c(NC(=O)CNc2cccc(S(=O)(=O)N3CCOCC3)c2)c1 | -0.4 | . | 1.8 | 4.0 | -7.8
Cc1cc(N2CCOCC2)nc(NCc2ccccc2)n1 | 57.8 | 3.8 | -4.4 | 75.6 | -12.8
CCC(=O)NC(/C=C/c1ccccc1)c1cc([N+](=O)[O-])c2cccnc2c1O (configuration not stated) | 77.3* | . | 3.0 | . | 151.1*
CC(NC(=S)NC1CCCCC1)c1ccc(C(C)(C)C)cc1 (configuration not stated) | 99.2* | -30.6 | -21.3 | 67.3 | 45.0
COc1ccccc1OCC(=O)N/N=C/C=C/c1ccc([N+](=O)[O-])o1 | -9.3 | -0.5 | 93.5* | 38.2 | 5.6
CC1CCN(C2CC(=O)N(c3ccc(Br)cc3Br)C2=O)CC1 (configuration not stated) | -9.9 | 107.4* | -2.9 | -7.9 | -15.2
C=C1C(=O)[C@]23C[C@H]1CC[C@H]2[C@]1(C)[C@@H](OC(C)=O)CC[C@@](C)(C(=O)O)[C@H]1C[C@@H]3O | . | . | . | 62.8 | .
CCC(C)Sc1cccc(-c2nc3cnccn3c2NC2CCCCC2)c1 (configuration not stated) | . | 19.1 | . | 49.2 | .
O=C(N/N=C/c1ccc(Cl)c([N+](=O)[O-])c1)c1cc(-c2ccccc2)nc2ccccc12 | 3.0 | . | 11.0 | 2.7 | 96.4*
CN(C)CC/C=C1/c2ccc(F)cc2Sc2ccc(Cl)cc21 | -3.4 | . | -9.7 | 2.7 | -13.1
CN(C=O)c1ccc(CSc2ccccc2)cc1 | . | . | . | 26.4 | .
Cc1cc([N+](=O)[O-])nn1Cc1ccc(C(=O)N/N=C/c2ccc(F)cc2)cc1 | -7.2 | 5.3 | 10.2 | 18.0 | 1.1
SMILES | Beta cell apopt | PfHsp90 set2 | Calb FLC | Shn3 3UTR inh | CSC inhib
C/C(=N\Nc1ccc(F)cc1F)c1ccccc1O | -7.0 | 7.1 | 5.5 | -67.5 | 34.6
CN(C)C(=O)C12CCC(C)(C(=O)C1Br)C2(C)C (configuration not stated) | -5.3 | 17.5 | -0.8 | -4.8 | -1.6
Cn1c(SCC(N)=O)nnc1-c1ccc(C(C)(C)C)cc1 | -4.0 | -36.0 | 21.6 | -12.8 | -11.0
CCOC(=O)/C(=N\Nc1ccc(Cl)cc1)c1csc(Nc2ccccc2)n1 | 15.5 | -10.1 | -20.0 | 1.0 | -7.2
COc1ccc(N(C(=O)CCl)C(C(=O)NCCc2ccccc2)c2cccs2)cc1Cl (configuration not stated) | 98.5* | -26.2 | -33.7 | ? | 109.0*
COc1cccc2c(SCC(=O)N/N=C/c3ccccc3)cc(C)nc12 | -21.1 | 17.9 | 9.1 | 8.7 | -0.3
O=C(Nc1ccccc1Cl)Nc1ccccc1Cl | 7.5 | -9.6 | 0.4 | -18.9 | 0.5
